Compounds without any hit were thinned out: in the full panel of roughly 83,000, 20% have a hit.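 Plates (96-well) were seeded with cells, treated with compound at one concentration, and incubated for 48 hours before percent growth was determined.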 Unmarked numbers belong to inactive results. Calls of active or inactive are those of the source. Rule for the calls: active = growth percent below 10; inactive = the rest.
Columns and labels:
Assay in all cases: NCI-60 one-dose screen, 48 h (100 = growth as untreated, 0 = no growth, -100 = all killed)
Settings in all cases: 10 µM
[1] = tested on: SR leukemia
[2] = tested on: RPMI-8226 leukemia
[3] = tested on: OVCAR-8 ovarian
[4] = tested on: OVCAR-5 ovarian
[5] = tested on: SK-OV-3 ovarian
[6] = tested on: HS 578T breast
[7] = tested on: NCI/ADR-RES ovarian
[8] = tested on: T-47D breast
[9] = tested on: BT-549 breast
[10] = tested on: MDA-MB-435 melanoma
[11] = tested on: SW-620 colon
[12] = tested on: MCF7 breast
[13] = tested on: HCT-116 colon
[14] = tested on: HCC-2998 colon
[15] = tested on: KM12 colon
[16] = tested on: OVCAR-4 ovarian
[17] = tested on: OVCAR-3 ovarian
[18] = tested on: IGROV1 ovarian

Structure (SMILES) | growth [1] | growth [2] | growth [3] | growth [4] | growth [5] | growth [6] | growth [7] | growth [8] | growth [9] | growth [10] | growth [11] | growth [12] | growth [13] | growth [14] | growth [15] | growth [16] | growth [17] | growth [18]
CC1(C)CCc2cc(-c3ccn(S(=O)(=O)c4ccc(Cl)cc4)n3)ccc2O1 | 45.5% | 52.1% | 86.6% | 101% | 91.3% | 99.5% | 69.3% | 54.1% | 88.8% | 85.8% | 87.7% | 71.3% | 61.1% | 94.3% | 77% | – | – | –
CCC1(C)OC(=O)NC1=O (stereo not drawn) | 115% | 96.6% | 105% | 97.1% | 84% | 109% | 95.9% | 93.8% | 93.3% | 112% | 110% | 97.7% | 87.7% | 99% | 107% | 112% | 112% | –
COc1cc(Cl)cc(-c2nn(-c3cccc(NC(=O)Nc4cccc(C(F)(F)F)c4)c3)cc2-c2ccncc2)c1 | -13.5% (active) | -14.2% (active) | -12.3% (active) | – | 14.2% | 23.1% | 3.58% (active) | -0.45% (active) | 12.9% | -20.9% (active) | 11.2% | 0.3% (active) | 5.07% (active) | 19% | 9.81% (active) | 3.28% (active) | -0.412% (active) | 28.8%
CC(C)c1ncc(CO)n1Cc1c(Cl)cccc1Cl | 97.4% | 97.6% | 105% | – | 99.5% | 104% | 110% | 73.8% | 104% | 102% | 100% | 99.5% | 102% | 109% | 101% | 116% | 105% | 100%
C=CCn1ccc(=O)nc1SC | 112% | 108% | 100% | – | 105% | 106% | 104% | 97.2% | 105% | 108% | 103% | 100% | 112% | 103% | 104% | 106% | 113% | 120%
Cc1cn(C(=O)/C(Cl)=C(/Cl)C(=O)O)c2ccccc12 | 101% | 82.4% | 110% | – | 95.8% | 97.8% | 104% | 101% | 111% | 109% | 104% | 108% | 105% | 108% | 108% | 101% | 104% | 66.1%
Oc1[nH]c2ccccc2c1/C=c1/cc2c(c(-c3ccc(C(F)(F)F)cc3)n1)=Nc1ccccc1-2 | 4.59% (active) | 12% | 63.5% | – | 79% | 74.8% | 31.7% | 37.5% | 82.7% | 4.17% (active) | 41.8% | 11.3% | 30% | 54.7% | 36.2% | 50.5% | 20.2% | 71.2%
Nc1ccc(C2=CC(c3ccc(Cl)cc3)N3C=CSC3=N2)cc1 (stereo not drawn) | -11.5% (active) | -21.3% (active) | -1.84% (active) | – | -51% (active) | 16.8% | 31.6% | -11% (active) | -50.7% (active) | -65.7% (active) | -60.5% (active) | -32.1% (active) | -89.3% (active) | -95.7% (active) | -41.4% (active) | 0.424% (active) | -63.1% (active) | -88.8% (active)
COc1ccc(-c2oncc2-c2cc(OC)c3c(c2)OCO3)cc1 | – | 23.8% | 35.6% | 37.9% | 19.7% | 4.09% (active) | 18.5% | 34.7% | 2.88% (active) | -35.5% (active) | 16.4% | 18% | 14.1% | 56% | 31.3% | 66.2% | 7.36% (active) | 53.3%
O=C(OCC1OC(n2cc(C(F)(F)F)c(=O)[nH]c2=O)CC1OC(=O)c1ccc([N+](=O)[O-])cc1)c1ccc([N+](=O)[O-])cc1 (stereo not drawn) | – | 71.9% | 66.8% | 82.9% | 63.1% | 88.5% | 88.7% | 74.4% | 60.1% | 50.6% | 65.6% | 33.6% | 72.7% | 51.5% | 72.2% | 88.2% | 74.1% | 82.3%
FC(F)(F)c1ccc(-c2cnc(Br)nc2NC2CCCCCC2)cc1 | 51% | -4.63% (active) | 24.1% | – | 71.6% | 53.4% | 77.9% | 19.3% | 56.6% | 20.4% | 28.2% | 27.1% | 20.3% | 72.1% | 25% | 22.6% | 10.8% | 36.1%
CCCCCCCCCCCC(=O)NCCCN(C)C | 2.57% (active) | 78.4% | 93.7% | – | 95.6% | 106% | 98.7% | 84.8% | 70.5% | 94.5% | 102% | 65.7% | 67.6% | 78.5% | 104% | 96.5% | 108% | 92%
O=C(CCc1ccccc1)N1CCN(C(=O)CCc2ccccc2)CC1 | 94.3% | 92.3% | 96% | – | 115% | 100% | 108% | 108% | 105% | 106% | 109% | 95.7% | 99.6% | 109% | 111% | 101% | 118% | 99.7%
O=c1[nH]c(=O)n(C2C[C@@H](O)[C@@H](CO)O2)cc1F (stereo partly drawn) | 25.9% | 59.2% | 30.2% | – | 43.6% | 60.8% | 29.6% | 54.3% | 1.4% (active) | 37.1% | 55.9% | 20.7% | 16.8% | – | 33.4% | 39% | 30.5% | 43.1%
CCC(O)c1ccc(Br)cc1NC(=O)c1cccc(Cl)c1 (stereo not drawn) | 8.25% (active) | 18.2% | 13.9% | – | 34% | 51% | 5.46% (active) | 20.8% | 42.7% | 16.9% | 13.8% | 14.4% | 20.7% | 19.1% | 26.3% | 24.9% | 33.8% | 10.4%
COc1ccc(-c2ccccc2)cc1C(=O)c1ccc(-c2ccccc2)cc1 | 23.8% | – | 93.1% | 87.8% | 76.6% | 81.5% | 41.2% | 85.7% | – | -7.15% (active) | 52.3% | 50.6% | 60.8% | 74.6% | 48.5% | 96.3% | 60.9% | 63.5%

Reference: PubChem BioAssay (NCI)
